SMILES strings stand for the structures. Where “and” joins values, the source holds several entries; their conditions need not be identical. Identical values can stand only once. In all, about 640,000 compounds went through this assay and about 9,300 (1.5%) were called active. This excerpt belongs to a sample that is enriched for actives. Values without a mark were called inactive. Cut-off read from the data, not from the text of the source: active = inhibition above about 32%; inactive = the rest.

The assay is described as follows: TEAD-YAP interaction inhibition, primary screen, TEAD-YAP interaction inhibitor project, luminescence, HEK-TIYL cells (AID 1259422).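 Note: 0% = median of test compound wells and 100% = reference inhibitor wells.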 The settings on record: TEAD-Gal4/YAP UAS-luciferase luminescence, at 9.12 µM, active compounds read high.
Consider `Fc1ccccc1-c1nc(NCC2CCCO2)c2ccccc2n1` (stereo unspecified), for which the inhibition is 25.9%.

With `Cc1ccnc(NC(=O)Cc2ccc(Cl)cc2)n1`, the inhibition is 0.25%. To `Cc1ccc(Nc2nnc(-c3ccc(C(=O)N(C)C)cc3)c3ccccc23)cc1` belongs -11.2%. As for `Cc1ccc(Nc2nc(-c3ccc(Br)cc3)cs2)cc1Cl`, the figure is -7.82%; as for `COc1ccc(C(=O)n2nnc3ccccc32)cc1`, -1.4%.

For the compound `O=C(CSCC(=O)Nc1ccc2ccccc2c1)NCC1CCCO1` (stereo unspecified), the inhibition was -13.5%.

On to `Cc1cc(/C=C2/NC(=O)NC2=O)c(C)n1-c1ccc2ccccc2c1`, for which the inhibition is 7.98%. To `Nc1nc(NCCCN2CCCC2=O)cc(Nc2ccccc2)n1` belongs -3.84% and 0.61%; to `CCn1cc(CN[C@H]2C[C@H]3C(=O)N[C@@H](Cc4ccc(O)cc4)C(=O)N3C2)c(C)n1`, 9.24%. To `O=C(CSc1n[nH]c(=O)[nH]c1=O)N/N=C/c1cccnc1` belongs 10.8%. To `CCN(CC)CCNC(=O)c1ccc(Nc2cc(Nc3ccccc3C(=O)NC)c(C(F)(F)F)cn2)c(C)c1` belongs 84.7% (active); to `O=C(Nc1nc2ccccc2s1)c1sc2ccccc2c1Cl`, 38.5% (active); to `[O-][n+]1onc2c1CCc1[nH]c(-c3ccccc3)nc1-2`, 41.9% (active).

Regarding `O=C(O)/C(=C\c1ccccc1)NC(=O)c1ccc(Br)cc1`, the inhibition was -2.04%. As for `O=C1C(Nc2ccc(F)c(F)c2)=C(N2CCCCC2)C(=O)c2ccccc21`, the figure is -7.95%; as for `CCOc1cc(C2C=C(c3cccc([N+](=O)[O-])c3)Nc3ncnn32)ccc1OC(F)F` (stereo unspecified), -5.43%; as for `COc1ccccc1C1N=C(c2cccs2)CC(c2ccccc2O)N1` (stereo unspecified), -31.6%. To `Cc1sc2nc3n(c(=O)c2c1-c1cccs1)CCC3` belongs -2.17%; to `CC(=O)N1CCC(N(C(=O)CSCCNC(=O)c2ccccc2Cl)C2CC2)CC1`, 2.5%; to `O=C(NCCc1ccc(O)cc1)c1csc(Nc2ccc(N3CCOCC3)cc2)n1`, 39.4% (active). As for `Cc1cc(OC2CCN(C(=O)c3ccc4[nH]ncc4c3)CC2)ncc1Cl`, the figure is 6.71%; as for `CCOC(=O)c1ccccc1NS(=O)(=O)c1ccc(OC)cc1`, 46.5% (active); as for `O=C1/C(=C/c2cccnc2)Oc2cc(OC(=O)C3CC3)ccc21`, 33.5% (active).

Regarding `O=C(Nc1ccc(Oc2ccc3ccccc3c2Cl)c(Cl)c1)c1cc2cc(Cl)ccc2oc1=O`, the inhibition was 5.28%. For the compound `CCc1nc2sc(C(c3ccc(F)cc3)N3CCCC3)c(O)n2n1` (stereo unspecified), the inhibition is -0.93%. `Cc1nc2ccc(Cc3ccc4nc(C)oc(=O)c4c3)cc2c(=O)o1`: the inhibition is -1.07%.

`CN(C)C(=O)c1cc(CNCCCc2ccccc2)cc(NC(=O)c2ccccn2)c1`: the inhibition is -3.43%. To `O=c1c2nccnc2[nH]c(=S)n1CCc1ccccc1` belongs 32.2% (active); to `Cc1nc(NC(=O)/C=C/c2cccc([N+](=O)[O-])c2)sc1C(=O)N(C)C`, -12.3%; to `O=C(c1n[nH]c(=O)c2ccccc12)N1CCN(Cc2ccccc2)CC1`, -7.02%.

For `CCN1C/C(=C/c2ccc(NC(C)=O)cc2)C(=O)/C(=C/c2ccc(NC(C)=O)cc2)C1`, the inhibition is 77.6% (active). As for `Cc1ccccc1Nc1ncnc2nc[nH]c12`, the figure is -0.78%; as for `CCOC(=O)C1=C(C)N=c2s/c(=C\c3ccc(N(C)C)c(Br)c3)c(=O)n2C1c1ccc(OC)c(OC)c1` (stereo unspecified), -28.6%; as for `O=C(CC1C(=O)N(c2ccc(F)cc2)C(=O)N1Cc1cccs1)Nc1ccc(F)cc1` (stereo unspecified), 5.51%. To `CC(=O)N(C1=C(N2CCN(C)CC2)C(=O)c2ccccc2C1=O)c1cc(C)cc(C)c1` belongs 53.9% (active).

Turning to `COc1ccc(NC(=S)Nc2ccccc2C(C)=O)cc1`, the inhibition was 8.25%.

Turning to `Cc1noc(/C=C/N(C)C)c1S(=O)(=O)N1CCC(C(=O)N2CCCC2)CC1`, the inhibition is -1.15%. To `CCOc1ccc(-n2c(SCc3cc(C(C)=O)ccc3OC)nc3c(sc(=S)n3-c3ccccc3)c2=O)cc1` belongs -3.25%; to `CCC1CCCCN1C(=O)c1sc2ncnc(N3CCN(c4ccc(OC)cc4)CC3)c2c1C` (stereo unspecified), 7.77%. To `Clc1ccc(CN2CCN(/N=C/c3c(Cl)nc4ccccn34)CC2)cc1` belongs 35.3% (active). For the compound `COCCNc1cc(-c2cncc(-c3ccc(F)cc3)c2)nc(C)n1`, the inhibition was -1.76%.

As for `COc1ccc(NC(=O)/C=C\c2cccc3ccccc23)c(OC)c1`, the inhibition was 2.51%.

`COCC1CCN(C(=O)c2cc(COc3ccc4ncccc4c3)on2)C1` (stereo unspecified): the inhibition is 30.8%. To `Cc1cc(C)cc(N2C(=O)N(c3cccc(Cl)c3)C3CS(=O)(=O)CC32)c1` (stereo unspecified) belongs -20.4%. To `COCCNc1nc(-c2c[nH]c3ccccc23)cs1` belongs 0.65%; to `CC(C)=CC(=O)Nc1ccc2c(c1)OCCO2`, 12.2%. As to `O=c1c(/C=N/Nc2ccc(C(F)(F)F)cn2)c(Cl)nc2ccccn12`, the inhibition was 52.1% (active). As for `O=C(O)C1CCCCC1C(=O)N1CCN(c2nc(-c3ccccc3Cl)c3cc(Br)ccc3n2)CC1` (stereo unspecified), the inhibition is -2.46%.

In the case of `Cc1ccc(CNS(=O)(=O)c2ccc(F)c(C(=O)Nc3cccc(Cl)c3)c2)cc1`, the inhibition is -4.88%. On to `COc1ccccc1NC(=O)Nc1nnc(CSCc2ccc(F)cc2)s1`, for which the inhibition was 11.6%.

For `COc1ccccc1-c1cc2nc(C)c(CCC(=O)Nc3ccccc3C(N)=O)c(C)n2n1`, the inhibition was 12.4%.

With `CC1=C(C(=O)OCc2ccccc2)C(c2cccc(I)c2)C2=C(CC(C)(C)CC2=O)N1` (stereo unspecified), the inhibition is 6.12%. Turning to `Cc1ccc(/C=N/NC(=O)c2ccc(Cl)cc2O)o1`, the inhibition was -20.5%. As for `COc1cc(Nc2cc(C(=O)NCc3nc4ccccc4[nH]3)ccn2)cc(OC)c1OC`, the figure is 2.93%.

Turning to `CC1=C(C(=O)NCc2cccs2)C2(CCCCC2)OC1=O`, the inhibition was 13.8%. For the compound `O=C(NCCc1ccsc1)Nc1ccccc1F`, the inhibition was -29.3%. As for `Cc1cccc(NC(=O)CC2SC(N)=NC2=O)c1C` (stereo unspecified), the figure is 3.13%; as for `O=C(N/N=C/c1cc(Br)ccc1O)c1cc(-c2cccs2)[nH]n1`, 65.8% (active); as for `COC(=O)c1c(NC(=O)c2cc3ccccc3oc2=O)sc2c1CCCC2`, -7.92%. Take `CCN(C(=O)COc1ccc(Cl)cc1)c1nnc(-c2cccnc2)s1`: the inhibition is -11.5%.

As to `COc1ccc(NC(=O)CSc2nc3c(sc(=S)n3-c3ccccc3F)c(=O)n2-c2ccc(F)cc2)c(OC)c1`, the inhibition is 15.7%. To `COc1ccc(Nc2ncnc3ccc(Br)cc23)cc1` belongs 33.4% (active); to `Clc1ccccc1OCc1nn2c(Cc3ccccc3)nnc2s1`, -7.7%. Turning to `CSCCC(=O)Nc1nc2ccccc2[nH]1`, the inhibition was -12.9%. For the compound `CCOc1ccccc1CN1CCOc2ccc(C(O)c3cccnc3)cc2C1` (stereo unspecified), the inhibition was 5.37%. Consider `NC(=O)c1ccc(-c2nc(NCCO)c3ncn(-c4ccsc4)c3n2)cc1`, for which the inhibition is 18.6%.

As for `O=C(NC1CCN(Cc2ccccc2)CC1)c1cccc(Nc2nccc3ccccc23)c1`, the inhibition was 2.07%. As for `CN1CCN(C(=O)c2cc(-c3cccs3)n(CC(=O)N3CCC(O)CC3)n2)CC1`, the figure is -2.96%; as for `FC(F)Oc1ccc(-c2csc(=Nc3cccnc3)n2C2CC2)cc1`, 50.1% (active). To `CCCCOC(=O)C1=C(C)NC2=C(C(=O)CC(C)(C)C2)C1c1ccc(Cl)cc1Cl` (stereo unspecified) belongs 1.21%; to `O=C(Nc1ccc(F)cc1)c1cc(-c2ccncc2)nc2ccccc12`, -1.35%.

On to `C=CCN(CC=C)C(=O)/C=C/c1cccc([N+](=O)[O-])c1`, for which the inhibition is 7.6%. To `O=C(Nc1ccc(-c2cn3ccccc3n2)cc1)c1ccc(Br)cc1` belongs -5.14%; to `N#CC1=C(SCC(=O)OCc2ccccc2)NC(=O)CC1c1ccc(F)cc1` (stereo unspecified), 6.22%; to `O=C(CN1C(=O)COc2ccc(Cl)cc21)Nc1ccccc1F`, 3.36%. To `CC1CC1c1ccc(/C=C(\C#N)C(=O)Nc2cccc([N+](=O)[O-])c2)o1` (stereo unspecified) belongs -64.5%; to `C/C(=C\c1ccccc1)C(=O)Nc1ccccc1C(=O)O`, 36.6% (active). As for `O=C1c2ccccc2C(=O)N1c1cccc(Br)c1`, the figure is -1.81%; as for `CC1(C)Cc2c(c(N3CCOCC3)nc3sc4c(N5CCCCC5)nnnc4c23)CO1`, -1.34%. Regarding `CCN(CC)S(=O)(=O)c1ccc2nc(NC(=O)CC(C)C)sc2c1`, the inhibition is 42.2% (active). Consider `COc1ccc(-c2c(C)nn3c(NCCO)c4c(nc23)CCCC4)cc1`, for which the inhibition is 0.55%. As for `O=C(/C=C/c1ccccn1)c1ccc2c(c1)OCO2`, the figure is -21.2%; as for `COC(=O)CCCC(=O)N1CCOCCOCCN(C(=O)CCCC(=O)OC)CCOCCOCC1`, 7.88%.

With `c1ccc(CNc2nc(Nc3cccnc3)nc3c2ncn3-c2ccccc2)cc1`, the inhibition is 25.2%.

Consider `COc1ccc(CNC(=O)Nc2ccc(OC)cc2OC)cc1`, for which the inhibition is 0.36%. Take `O=[N+]([O-])c1ccccc1Oc1cccc2cccnc12`: the inhibition was -9.26%. To `Cc1ccc(NC(=O)CN2CCN(c3cccc(Cl)c3)CC2)cc1` belongs 5.46%; to `COCC1=C(C(=O)OC)C(c2ccc(Cl)cc2Cl)n2ncnc2N1` (stereo unspecified), -3.21%; to `Cn1nccc1Nc1cc(Nc2ccc(N3CCOCC3)cc2)ncn1`, 2.78%. For `CCS(=O)(=O)c1ncc(Cl)c(C(=O)Nc2ccc(OC(F)F)cc2)n1`, the inhibition is -5.89%. As for `c1ccc(Nc2nc(Nc3ccc(N4CCOCC4)cc3)c3ncn(-c4ccccc4)c3n2)cc1`, the figure is 3.79%.

The inhibition is the relative decrease from the control value, in per cent.

The record behind these values is PubChem BioAssay AID1259422 (The Scripps Research Institute Molecular Screening Center, 2018).
